From PubChem BioAssay
NS1 inh: inhibitors of influenza NS1 protein function; actives 0.4% (n = 270,000); Potency, µM (doses to about 46.1 µM), without a hit: at the highest dose activity, positive = more growth; AID 2326; further: actives are rising curves; nearly all actives have a fitted effect of over 50% in size
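Read-out: OD600 growth recovery of NS1-expressing budding yeast. Cells grown overnight at 30C in -URA glucose medium, washed, resuspended and diluted 1:100 in 2% galactose assay medium, pH 6.0. Same strain lacking NS1 served as positive control.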
RE007 growth inh: less growth of the S. pombe RE007 Vpr strain; S. pombe RE007 Vpr strain, BacTiter-Glo ATP luminescence, 24 h; Potency, µM (series often up to 92.2 µM), for inactives: at the top dose activity change, negative = less growth, most hits filed as inhibitors; actives 0.21% (n = 360,000); active means well fitted falling curve with a large enough effect; inconclusive means small, poorly fitted or top-dose-only effect; inactive means no such curve, though single readings can be large or run the other way; further: on the % scale 0 is the no-effect control and ±100 the full control effect; nearly all actives have a fitted effect of over 50% in size
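Fission yeast RE007 carrying one integrated HIV-1 vpr copy, seeded at OD 0.01 in PMG+AL medium with 23 nL pinned compound. Grown 24 h at 30 degrees; viability read by BacTiter-Glo luminescence after 5 min.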
Pf growth 48h: inhibits P. falciparum growth in the first generation, 48 h; P. falciparum luciferase growth in erythrocytes, 48 h; Potency, µM (highest dose often 28.7 µM), for inactives: at the highest dose activity change, negative = inhibition, hits mostly inhibitors; actives 5.9% (n = 310,000); AID 504832; active means well fitted inhibition curve with a large enough effect; inconclusive means small, poorly fitted or top-dose-only effect, or another doubt; inactive means no such curve, though single readings can be large or run the other way; further: on the % scale 0 is the no-effect control and ±100 the full control effect
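A one-generation exposure of luciferase-tagged malaria parasites in RPMI 1640/Albumax erythrocyte culture, 37 C and 5% CO2. Inhibition is inferred from decreased luminescence after adding detection reagent.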
SARS PLpro yeast: SARS-CoV PLP inhibition in yeast | S. cerevisiae expressing SARS-CoV PLpro, growth rescue | Potency, µM (top dose mostly 32.9 µM), inactives show at the highest dose activity, positive = growth rescue, hits mostly activators | actives 0.19% (n = 330,000); further: 0% is about no effect; nearly all actives have a fitted effect of over 55% in size
Pf growth 96h: inhibits malaria parasite growth, 96 h. P. falciparum luciferase reporter growth, 96 h. Potency, µM (series often up to 28.7 µM), inactives show top-dose activity change, negative = inhibition, hits mostly inhibitors. actives 6.9% (n = 320,000); active means well fitted inhibition curve with a large enough effect; inconclusive means small, poorly fitted or top-dose-only effect, or another doubt; inactive means no such curve, though single readings can be large or run the other way; further: on the % scale 0 is the no-effect control and ±100 the full control effect
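Parasite growth measured via integrated firefly luciferase reporter in P. falciparum. Infected erythrocytes at 2% hematocrit, 0.05% parasitemia final were treated 96 hours at 37 C under 5% CO2, and luminescence was read.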
Numbers without * were called inactive; ? = inconclusive; . = no result shown; [ ] = another dose, or the depositor's remark. An excerpt weighted towards active compounds, which were near 9.5% of everything screened. Unless noted, the call rests on the fitted dose curve. Potency means the concentration at half of the fitted maximal effect.

SMILES | NS1 inh | RE007 growth inh | Pf growth 48h | SARS PLpro yeast | Pf growth 96h
CCN(CC)S(=O)(=O)c1ccc(N2CCOCC2)c(NC(=O)C23CC4CC(CC(Cl)(C4)C2)C3)c1 | ? | . | 8.3µM* | 2% | 3.7µM*
COc1cc(/C=C/C(=O)OC(C)C(=O)NC2CCCCC2C)cc(Cl)c1OC (stereo not drawn) | . | -3% | ? | 2% | 3%
CCOC(=O)C(C)Sc1cc(CS(=O)(=O)c2ccccc2)nc(-c2ccccc2)n1 (stereo not drawn) | 17% | 5% | 23% | -7% | 10µM*
Cc1cc(=O)c(C(=O)O)nn1-c1ccccc1C(F)(F)F | -8% | 2% | 7% | -3% | 0%
Cc1sc2ncnc(OCC(=O)N3CCN(C(=O)c4ccco4)CC3)c2c1C | . | 12% | 22% | 0% | -12%
CCOc1ccc(NC(=O)CN(C)C(=O)c2ccccc2-n2cnnn2)cc1OCC | . | 2% | ? | -1% | -4%
OC(c1cc(-c2ccc(Cl)cc2)nc2ccccc12)C1CCCCN1 (stereo not drawn) | -4% | 5% | 0.037µM* | 1% | 0.052µM*
CSC(=NC#N)N1CCN(C(c2ccccc2)c2ccccc2)CC1 | -39% | 10% | ? | -5% | ?
CN(C)NC(=O)c1ccsc1NC(=O)c1ccc(S(=O)(=O)N2CCCC2)cc1 | -2% | 28% | 12µM* | -3% | 5.2µM*
c1ccc2c(C[C@@H]3CNCCN3CC3CCCCC3)cccc2c1 | . | 7% | ? | 11% | 12µM*
Cc1ccc(N=C2SC(C(=O)NCCc3ccccc3)CC(=O)N2C)cc1C (stereo not drawn) | -7% | -1% | -13% | -1% | -3%
CC[N+](C)(C)CC/C=C1/c2ccccc2Sc2ccc(Cl)cc21 | -4% | 3% | 3.7µM* | 0% | 1.7µM*
COc1ccc(C(O)P(=O)(OCCC(C)C)c2ccc(N(C)C)cc2)cc1 (stereo not drawn) | 1% | 6% | ? | 0% | -5%
O[C@@H](c1cc(-c2ccc(Cl)cc2)nc2ccccc12)C1CCCCN1 (stereo partly drawn) | -10% | . | . | . | .
OC[C@@H]1CN(Cc2ccc(Cl)cc2)C[C@H](n2cnc3c(NC4CC4)ncnc32)O1 | . | 11% | . | . | .
CC1CCN(c2ccccc2NC(=O)c2ccc([N+](=O)[O-])o2)CC1 | 3% | -13% | ? | -3% | 32%
Cc1ccc(NS(=O)(=O)c2ccc3c(c2)NC(=O)CCS3)c(Cl)c1 | 11% | 6% | 4.7µM* | 1% | ?
O=C(O)c1cc(C(=O)O)c(-c2ccccc2)c(C(=O)O)c1 | 1% | -17% | 2.9µM* | 8% | ?
CCOC(=O)C1CCN(C(=O)CNC(=O)Cn2c(C)cc3ccccc3c2=O)CC1 | -12% | 2% | 3% | -1% | 3.3µM*
CCN1CCN(Cc2ccc(NC(=O)Nc3ccc(SC)cc3)cc2)CC1 | -6% | 7% | 1.7µM* | -1% | .
O=C(COC(=O)CCN1C(=O)C2CC=CCC2C1=O)Nc1ccc([N+](=O)[O-])cc1 (stereo not drawn) | . | -3% | . | 2% | .
Cn1nnnc1Sc1ncnc2scc(-c3ccccc3Cl)c12 | . | . | 12µM* | 3% | 1.7µM*
CC1CCCN(CC(=O)Nc2ccc(S(=O)(=O)N3CCCC3)cc2)C1 (stereo not drawn) | 9% | 7% | -19% | 3% | -11%
Cc1ccc(C)c(OCC(O)CN2CCC(Cc3ccccc3)CC2)c1 (stereo not drawn) | -22% | 3% | 7.4µM* | -1% | ?
Cn1nnnc1Sc1ncnc2scc(-c3cccc(Br)c3)c12 | . | . | . | 3% | .
SMILES | NS1 inh | RE007 growth inh | Pf growth 48h | SARS PLpro yeast | Pf growth 96h
Cc1ccn2c(-c3csc(NCc4ccccc4)n3)c(C)nc2c1 | 29% | 6% | 13µM* | 19% | 8%
Cc1ccc(NC(=O)c2ccc(Cl)c(S(=O)(=O)N3CCCCC3)c2)nc1 | . | -7% | 9.3µM* | -22% | 10µM*
CC(C)[n+]1ccn(C2=C([O-])c3ccccc3C(=O)/C2=N\S(=O)(=O)c2ccccc2)c1 | 3% | 4% | 6.6µM* | 0% | ?
CC(=O)Nc1ccc(S(=O)(=O)NCC(=O)N2CCN(S(=O)(=O)c3cccs3)CC2)cc1 | . | -14% | ? | 2% | ?
O=C(CN1CCN(c2ccc(O)cc2)CC1)Nc1ccc2c(c1)OCCCO2 | . | -11% | ? | 1% | ?
Cc1ccc(N(Cc2ccccc2)C(=O)c2cccc(S(=O)(=O)N3CCN(C)CC3)c2)cc1 | . | 3% | ? | -2% | ?
c1ccc2c(c1)Cn1nnnc1-2 | 10% | 19% | 8% | 1% | 4.1µM*
COc1cc(OC)c(CN2CCCN(C)CC2)cc1Br | -6% | -6% | -1% | -1% | ?
Cc1nn(-c2ccccc2)c(Cl)c1/C=N/NC(=O)CNC(=O)c1ccccc1Cl | 1% | 4% | 28% | 5% | 1.9µM*
Cc1ccccc1OCC(=O)OCC(=O)Nc1cc(S(=O)(=O)N2CCCCC2)ccc1Cl | . | 1% | -19% | 1% | 10%
O=C(c1ccc(Cl)cc1)C(CN1CCCCC1)c1ccccc1 (stereo not drawn) | -89% | ? | -4%[0.00184 µM] | -6% | 0%
CCOC(=O)[C@]12CCCC=C1N(Cc1cccc3ccccc13)C(=O)[C@H](CC(=O)N1CCN(C(=O)c3ccco3)CC1)C2 | . | 12% | . | . | .
CC(=O)N1CCN(c2ncnc3ccccc23)CC1 | 10% | 18% | 14% | 19% | -28%
COc1ccc2c(C(=O)c3ccc(Cl)cc3)n(CCCC(N)=O)[n+]([O-])c2c1 | . | 3% | 9.3µM* | 3% | ?
C[N+]1(C)C2CCC1CC(OC(=O)c1c[nH]c3ccccc13)C2 (stereo not drawn) | -20% | -4% | ? | . | 6µM*
CC(=O)C1=C(C)NC(SCc2ccc(C#N)cc2)=C(C#N)C1c1ccco1 (stereo not drawn) | -18% | . | -2% | 2% | 0%
CCn1c(=NC(=O)c2ccc(S(=O)(=O)N(C)C)cc2)sc2cccc(OC)c21 | . | 13% | 8.3µM* | -2% | ?
CC1=CC(C)(C(Cl)(Cl)Cl)C(C)=CC1=NO (stereo not drawn) | . | -8% | . | . | .
COc1ccc(Oc2ccc(NC(=O)c3ccccc3C)cc2)cc1 | 2% | 4% | -1% | 0% | -21%
CCOc1ccc(CCNC(=O)CSc2cc(=O)n(C)c3cc(Cl)ccc23)cc1OCC | -7% | 6% | 18% | -12% | ?
O=C1OC(=O)C2C3CCC(O3)C12 (stereo not drawn) | -10% | . | -18% | . | -2%
Cc1nn(Cc2ccccc2)c(Cl)c1/C=N/NC(=O)CNc1cccc(C(F)(F)F)c1 | 18% | -1% | ? | 5% | 12µM*
Cc1c(C(=O)N2CCC[C@H]2CO)oc2c(F)cccc12 | 9% | -1% | 22% | 3% | 15µM*
COc1ccccc1CC(O)CC1c2c(cc3c(c2OC)OCO3)CCN1C (stereo not drawn) | . | -11% | . | . | .
CC1CCN(S(=O)(=O)c2cnc[nH]2)CC1 | -5% | -10% | 0% | -5% | ?
CCC1Sc2ccc(S(=O)(=O)CCC(=O)Nc3ccc(NC(C)=O)cc3)cc2NC1=O (stereo not drawn) | 4% | 6% | 29% | -1% | 6.6µM*
